# Measurements: the supplement of paper PMC10037445
# The full ranking holds about 2,900 compounds; the median of “NF-kB SEAP reporter activity, fold change vs agonist alone” is about 0.99, and the highest 2% start at about 2.6. The full list was thinned out, with the highest values kept by preference.
# Key:
# [1] = tested on: RAW-Dual; experiment: NF-kB SEAP reporter activity, fold change vs agonist alone; cytotoxicity flag (confluency mask): not cytotoxic; higher = enhanced NF-kB activity
# Summary of the method: (§1)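 RAW-Dual macrophages (50,000 cells/well in DMEM, 384-well plates) received 50 nL of library stock by pin tool, then a PRR agonist 1 h later, and were kept at 37 °C, 5% CO2. After 20 hours, supernatant was read for IRF by QuantiLuc luminescence and for NF-κB by QuantiBlue absorbance at 620 nm. Reporter activity is fold change over agonist-alone wells. Cytotoxic wells had IncuCyte confluency below 70% of agonist controls in both mask sets.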
# [2] = tested on: RAW-Dual; experiment: NF-kB SEAP reporter activity, fold change vs agonist alone; higher = enhanced NF-kB activity; details: library stock concentration (final ~1000-fold dilution): 10 mM
# Summary of the method: as §1
# [3] = tested on: RAW-Dual; experiment: NF-kB SEAP reporter activity, fold change vs agonist alone; cytotoxicity flag (confluency mask): cytotoxic (confluency <70% of control); higher = enhanced NF-kB activity
# Summary of the method: as §1
# [4] = agonist: ODN 1826 (TLR9) 0.5 ug/mL
# [5] = agonist: Pam2CSK4 (TLR2/6) 0.1 ug/mL
# [6] = agonist: Pam3CSK4 (TLR2/1) 0.1 ug/mL
# [7] = cytotoxicity flag (confluency mask): not cytotoxic, agonist: Imiquimod (TLR7) […]
# [8] = cytotoxicity flag (confluency mask): not cytotoxic, agonist: MPLA (TLR4) […]
# [9] = cytotoxicity flag (confluency mask): cytotoxic (confluency <70% of control), agonist: Imiquimod (TLR7) […]
# [10] = cytotoxicity flag (confluency mask): cytotoxic (confluency <70% of control), agonist: MPLA (TLR4) […]
smiles,measurement,setting,value
CCNC(=O)[C@]12CCC(C)(C)C[C@H]1[C@H]1C(=O)C=C3[C@@]4(C)C=C(C#N)C(=O)C(C)(C)[C@@H]4CC[C@@]3(C)[C@]1(C)CC2 (library stock concentration (final ~1000-fold dilution): 10 mM),NF-kB SEAP reporter activity,[1]; agonist: LPS (TLR4) 0.1 ug/mL,0.324
same,NF-kB SEAP reporter activity,[1]; [4],0.193
same,NF-kB SEAP reporter activity,[1]; [5],0.0804
same,NF-kB SEAP reporter activity,[1]; [6],0.173
CCNC(=O)[C@]12CCC(C)(C)C[C@H]1[C@H]1C(=O)C=C3[C@@]4(C)C=C(C#N)C(=O)C(C)(C)[C@@H]4CC[C@@]3(C)[C@]1(C)CC2,NF-kB SEAP reporter activity,[2]; [7],0.15
same,NF-kB SEAP reporter activity,[2]; [8],0.256
CC(O)C(=O)O.CN1CCN(c2ccc3nc(-c4c(N)c5c(F)cccc5[nH]c4=O)[nH]c3c2)CC1,NF-kB SEAP reporter activity,[2]; [9],0.335
same,NF-kB SEAP reporter activity,[2]; [10],0.591
CC(O)C(=O)O.CN1CCN(c2ccc3nc(-c4c(N)c5c(F)cccc5[nH]c4=O)[nH]c3c2)CC1 (library stock concentration (final ~1000-fold dilution): 10 mM),NF-kB SEAP reporter activity,[3]; agonist: LPS (TLR4) 0.1 ug/mL,0.341
same,NF-kB SEAP reporter activity,[3]; [4],0.18
same,NF-kB SEAP reporter activity,[3]; [5],0.15
same,NF-kB SEAP reporter activity,[3]; [6],0.219
C=C(CC(=O)OCCCCCCCC)C(=O)O,NF-kB SEAP reporter activity,[2]; [7],0.711
same,NF-kB SEAP reporter activity,[2]; [8],0.955
C=C(CC(=O)OCCCCCCCC)C(=O)O (library stock concentration (final ~1000-fold dilution): 10 mM),NF-kB SEAP reporter activity,[1]; agonist: LPS (TLR4) 0.1 ug/mL,0.76
same,NF-kB SEAP reporter activity,[1]; [4],0.641
same,NF-kB SEAP reporter activity,[1]; [5],0.455
same,NF-kB SEAP reporter activity,[1]; [6],0.645
NCC(O)(c1ccc(Cl)cc1)c1ccc(-c2cn[nH]c2)cc1 (stereo unspecified),NF-kB SEAP reporter activity,[2]; [7],0.966
same,NF-kB SEAP reporter activity,[2]; [8],0.527
NCC(O)(c1ccc(Cl)cc1)c1ccc(-c2cn[nH]c2)cc1 (stereo unspecified) (library stock concentration (final ~1000-fold dilution): 10 mM),NF-kB SEAP reporter activity,[1]; agonist: LPS (TLR4) 0.1 ug/mL,0.342
same,NF-kB SEAP reporter activity,[1]; [4],0.435
same,NF-kB SEAP reporter activity,[1]; [5],0.236
same,NF-kB SEAP reporter activity,[1]; [6],0.327
CN1C(=N)NC(C)(c2cc(NC(=O)c3ccc(F)cn3)ccc2F)CS1(=O)=O.O=C(O)C(F)(F)F (stereo unspecified) (library stock concentration (final ~1000-fold dilution): 10 mM),NF-kB SEAP reporter activity,[1]; agonist: LPS (TLR4) 0.1 ug/mL,0.826
same,NF-kB SEAP reporter activity,[1]; [4],0.731
same,NF-kB SEAP reporter activity,[1]; [5],0.823
same,NF-kB SEAP reporter activity,[1]; [6],0.856
CN1C(=N)NC(C)(c2cc(NC(=O)c3ccc(F)cn3)ccc2F)CS1(=O)=O.O=C(O)C(F)(F)F (stereo unspecified),NF-kB SEAP reporter activity,[2]; [7],0.873
same,NF-kB SEAP reporter activity,[2]; [8],0.781
O=C(OCC1OC(OC(=O)c2cc(O)c(O)c(OC(=O)c3cc(O)c(O)c(O)c3)c2)C(OC(=O)c2cc(O)c(O)c(OC(=O)c3cc(O)c(O)c(O)c3)c2)C(OC(=O)c2cc(O)c(O)c(OC(=O)c3cc(O)c(O)c(O)c3)c2)C1OC(=O)c1cc(O)c(O)c(OC(=O)c2cc(O)c(O)c(O)c2)c1)c1cc(O)c(O)c(OC(=O)c2cc(O)c(O)c(O)c2)c1 (stereo unspecified),NF-kB SEAP reporter activity,[2]; [7],0.144
same,NF-kB SEAP reporter activity,[2]; [8],0.319
O=C(OCC1OC(OC(=O)c2cc(O)c(O)c(OC(=O)c3cc(O)c(O)c(O)c3)c2)C(OC(=O)c2cc(O)c(O)c(OC(=O)c3cc(O)c(O)c(O)c3)c2)C(OC(=O)c2cc(O)c(O)c(OC(=O)c3cc(O)c(O)c(O)c3)c2)C1OC(=O)c1cc(O)c(O)c(OC(=O)c2cc(O)c(O)c(O)c2)c1)c1cc(O)c(O)c(OC(=O)c2cc(O)c(O)c(O)c2)c1 (stereo unspecified) (library stock concentration (final ~1000-fold dilution): 10 mM),NF-kB SEAP reporter activity,[1]; agonist: LPS (TLR4) 0.1 ug/mL,1.25
same,NF-kB SEAP reporter activity,[1]; [4],0.116
same,NF-kB SEAP reporter activity,[1]; [5],1.04
same,NF-kB SEAP reporter activity,[1]; [6],0.185
C=CC1CC1(NC(=O)C1CC(Oc2ncc(OC)c3ccc(Cl)cc23)CN1C(=O)C(NC(=O)OC(C)(C)C)C(C)(C)C)C(=O)NS(=O)(=O)C1CC1 (stereo unspecified),NF-kB SEAP reporter activity,[2]; [10],1.06
C=CC1CC1(NC(=O)C1CC(Oc2ncc(OC)c3ccc(Cl)cc23)CN1C(=O)C(NC(=O)OC(C)(C)C)C(C)(C)C)C(=O)NS(=O)(=O)C1CC1 (stereo unspecified) (library stock concentration (final ~1000-fold dilution): 10 mM),NF-kB SEAP reporter activity,[3]; agonist: LPS (TLR4) 0.1 ug/mL,1.1
same,NF-kB SEAP reporter activity,[3]; [4],0.915
same,NF-kB SEAP reporter activity,[3]; [5],0.518
same,NF-kB SEAP reporter activity,[3]; [6],0.508
Cc1cc(Nc2cc(N3CCN(C)CC3)nc(/C=C/c3ccccc3)n2)n[nH]1.O=C(O)C(O)C(O)C(=O)O,NF-kB SEAP reporter activity,[2]; [7],0.89
same,NF-kB SEAP reporter activity,[2]; [8],0.85
Cc1cc(Nc2cc(N3CCN(C)CC3)nc(/C=C/c3ccccc3)n2)n[nH]1.O=C(O)C(O)C(O)C(=O)O (library stock concentration (final ~1000-fold dilution): 10 mM),NF-kB SEAP reporter activity,[1]; agonist: LPS (TLR4) 0.1 ug/mL,0.407
same,NF-kB SEAP reporter activity,[1]; [4],0.191
same,NF-kB SEAP reporter activity,[1]; [5],0.297
same,NF-kB SEAP reporter activity,[1]; [6],0.279
CNC(C)C(=O)NC(C(=O)N1CCCC1c1nc(C(=O)c2ccc(F)cc2)cs1)C1CCCCC1 (stereo unspecified),NF-kB SEAP reporter activity,[2]; [9],1.16
same,NF-kB SEAP reporter activity,[2]; [10],0.714
CNC(C)C(=O)NC(C(=O)N1CCCC1c1nc(C(=O)c2ccc(F)cc2)cs1)C1CCCCC1 (stereo unspecified) (library stock concentration (final ~1000-fold dilution): 10 mM),NF-kB SEAP reporter activity,[3]; agonist: LPS (TLR4) 0.1 ug/mL,0.436
same,NF-kB SEAP reporter activity,[3]; [4],0.764
same,NF-kB SEAP reporter activity,[3]; [5],0.902
same,NF-kB SEAP reporter activity,[3]; [6],0.517
O=c1cc(-c2ccc(O)cc2)oc2cccc(O)c12,NF-kB SEAP reporter activity,[2]; [7],1.07
same,NF-kB SEAP reporter activity,[2]; [8],1.37
O=c1cc(-c2ccc(O)cc2)oc2cccc(O)c12 (library stock concentration (final ~1000-fold dilution): 10 mM),NF-kB SEAP reporter activity,[1]; agonist: LPS (TLR4) 0.1 ug/mL,1.55
same,NF-kB SEAP reporter activity,[1]; [4],1.15
same,NF-kB SEAP reporter activity,[1]; [5],1.09
same,NF-kB SEAP reporter activity,[1]; [6],1.82
O=C(O)CSc1cc(NS(=O)(=O)c2ccc(Br)cc2)c2ccccc2c1O,NF-kB SEAP reporter activity,[2]; [7],1.12
same,NF-kB SEAP reporter activity,[2]; [8],2.21
O=C(O)CSc1nnc(Br)n1-c1ccc(C2CC2)c2ccccc12,NF-kB SEAP reporter activity,[2]; [8],0.983
O=C(O)CSc1cc(NS(=O)(=O)c2ccc(Br)cc2)c2ccccc2c1O (library stock concentration (final ~1000-fold dilution): 10 mM),NF-kB SEAP reporter activity,[1]; agonist: LPS (TLR4) 0.1 ug/mL,3.16
same,NF-kB SEAP reporter activity,[1]; [4],1.31
same,NF-kB SEAP reporter activity,[1]; [5],1.24
same,NF-kB SEAP reporter activity,[1]; [6],2.31
